The values below come from PubChem BioAssay AID595 (National Center for Advancing Translational Sciences (NCATS), 2007).

In all, about 71,000 compounds went through this assay and about 310 (0.44%) were called active. About 5% were inconclusive and are not listed. The call rests on the fitted dose curve; in most records, active means well fitted curve in either direction with a large enough effect; inconclusive means small, poorly fitted or top-dose-only effect, or another doubt; inactive means flat fitted curve, though single readings scatter. What follows is part of a selection rich in actives, with near analogues and random picks from the rest.
On the % scale 0 is the no-effect control and ±100 the full control effect; potency means the concentration at half of the fitted maximal effect.

For the assay, the system named is Hsp90 C-terminal peptide / TPR2A (Hop) interaction, human. Briefly: qHTS Assay for Disrupters of an Hsp90 Co-Chaperone Interaction. Conditions: AlphaScreen TPR2A-His6 binding biotin-Hsp90 C-terminal peptide; series mostly up to 57 µM; activity change, negative = inhibition: at the top concentration. An excerpt:
NIH Chemical Genomics Center [NCGC]
NIH Molecular Libraries Screening Centers Network [MLSCN]
Hsp90 (heat shock protein 90) is the essential molecular chaperone and it accounts for 1-2% of all cytosolic proteins and is critical for the activity of diverse cellular proteins that are involved in a variety of cellular processes, including development, cell cycle, and steroid hormone signaling. Its client proteins include signaling kinases such as IGF1R, Akt, v-Src, Raf-1; regulators of cell survival such as Bcr-Abl; and transcription factors such as mutated p53, estrogen and progesterone receptors. Hsp90 has emerged as an important target for cancer treatment due to its essential role in maintaining transformation and regulating the function of oncogenic signaling proteins.
The in vivo function of Hsp90 is regulated by the binding and hydrolysis of ATP at its N-terminal. Geldanamycin binds to ATP site and inhibit Hsp90 function. Geldanamycin and its analogues are under clinical trials in cancer patients.
This domain contains the binding site for tetratricopeptide repeat (TPR) domains on HOP (Hsp Organizing Protein). TPR is a structural motif used by a significant number of cochaperones by which the in vivo function of Hsp90 is regulated. TPR2A on HOP binds specifically to MEEVD motif of the C-terminal of Hsp90.
A homogeneous AlphaScreen is developed to assess the interaction between TPR2A and MEEVD motif of the C-terminal of Hsp90 by using the isolated TPR2A domain and a synthesized 20mer Hsp90 C terminal peptide. AlphaScreen is two bead-based proximity-dependent chemical energy transfer luminescent assay platform. TPR2A-His-6 and biotinylated Hsp90 C terminal peptide will bring streptavidin donor beads and nickel chelate acceptor beads to a proximity range (less than 200 nm), and subsequently lead a chemical luminescent reaction upon exciting donor beads with 680 nm laser. Inhibition of TPR2A and MEEVD motif interaction by small molecules could attenuate or abolish this chemical luminescent reaction.
Counter screening: Biotinylated-His-6 (PerkinElmer) can be utilized as a counter screen, as it serves as a linker to bring streptavidin beads and nickel chelate beads together. The counter screen can exclude alpha screen platform false positives due to small molecules being metal chelators, biotin analogues and imidazole analogues, or due to interfering with oxygen release from donor beads. Such an assay should be utilized to qualify any activity observed in this screen.
NCGC Assay Protocol Summary:
The assay was performed on 1536-well white plate (untreated solid bottom). Liquids were dispensed by 1536-well plate washer (Kalypsys, San Diego, CA). Plates were read on EnVision (PerkinElmer, Boston, MA).TPR2A-His6 was produced using a bacteria expression system and purified using a well developed method (Ghosh et al., 2000). Hsp90 C terminal 20-mer peptide with or without an N-terminal biotin group are synthesized using automated solid phase synthesis by the Yale Keck facility. The composition of assay buffer was (in mM) 25 HEPES, 100 KCl, 2 MgCl2 and 2 DTT; 0.1% BSA and 0.01% Tween-20. TPR2A-His6 binding to biotin-Hsp90 will bring streptavidin donor beads and nickel chelate acceptor beads (PerkinElmer) together and can be measured by Alpha reading by EnVision (PerkinElmer). Free Hsp90 blocks biotin-Hsp90 binding to TPR2 and serves as a positive control in the current asssay.
The assay was performed at room temperature. All compounds were screened as titrations from […] to 46 uM final concentration. The assay was performed in 1536-well format plates (untreated white solid bottom, Corning Inc.) as follows:
Sequence,Parameter,Value,Description
1,Reagent,3 uL TPR2A-His6,Final concentration was 5nM
2,Compound,23 nL,Final titration was from 0.7 nM to 46 uM
3,Time,15 minutes,Room temperature
4,Reagent,1 uL biotin-Hsp90,With and without free Hsp90. Final concentration was 10 nM for biotin-Hsp90 and 10uM for free Hsp90.
5,Time,1 hour,Room temperature
[…]
For `CC1=C(C(=O)OCc2ccccc2)C(c2ccc(C(F)(F)F)cc2)NC(=O)N1CCCCCC(=O)O` (stereo not given), the “activity change, negative = inhibition” value was 0.276% (inactive).

Turning to `COc1ccc2oc(=O)c(C(=O)N3CCN(c4ccccc4F)CC3)cc2c1`, the “activity change, negative = inhibition” value was -5.42% (inactive).

As to `C#CCN1CC(C)/C(=N/O)CC1C` (stereo not given), the “activity change, negative = inhibition” value is 0.89% (inactive).

For the compound `CCC(C)(NC(=O)c1ccccn1)C(=O)NC1CCCCC1` (stereo not given), the “activity change, negative = inhibition” value was -3.12% (inactive).

As for `CCCCC[C@H](O)CCCC(=O)O`, the “activity change, negative = inhibition” value is -7.89% (inactive).

In the case of `O=S(=O)(c1ccccc1)N1CCC2(CC1)CN(Cc1nccs1)C2`, the activity change, negative = inhibition entry is “inactive”.

Take `Cn1cc(-c2nc3cncnc3n(-c3ccccc3)c2=O)c2ccccc21`: the “activity change, negative = inhibition” value was 12.7% (inactive).

Regarding `c1ccc(CNc2ncncc2-c2cccnc2)cc1`, the “activity change, negative = inhibition” value is -8.1% (inactive).

As for `Oc1ccccc1CNCc1ccccc1O`, the “activity change, negative = inhibition” value was -2.03% [at 11 µM] (inactive).

Take `S=c1c2[nH]cnc2ncn1CCSc1ncnc2nc[nH]c12`: the “activity change, negative = inhibition” value was -3.58% [at 11 µM] (inactive).

As for `CCn1c(=N)c(C(=O)NCCCOC)cc2c(=O)n3cccc(C)c3nc21`, the “activity change, negative = inhibition” value was -6.79% (inactive).

As for `c1ccc2c(Nc3ccncc3)nc(-c3ccoc3)nc2c1`, the “activity change, negative = inhibition” value was -15.2% (inactive).

Regarding `O=c1cc(-c2ccc(O)c(O)c2)oc2cccc(O)c12`, the “activity change, negative = inhibition” value is -19.6% (inactive).

For `CC(C)C[C@@H](CC(=O)N[C@@H](CCC(=O)O)CC(=O)O)NC(=O)[C@@H]1CCCC[C@H]1NC(=O)C[C@@H](NC(=O)C[C@H](Cc1c[nH]c2ccccc12)NC(=O)[C@@H]1CCCC[C@H]1N)C(C)C`, the Potency was 5.01 µM (active).

On to `CC(C)CC1(C(=O)NCc2ccccn2)C=CCN1C(=O)c1ccccc1` (stereo not given), for which the “activity change, negative = inhibition” value is -3.81% (inactive).

Consider `N=c1c2c3c(sc2ncn1N)CCCCC3`, for which the “activity change, negative = inhibition” value was -0.172% (inactive).

`O=C1c2ccccc2C(=O)C1c1ccccc1`: the “activity change, negative = inhibition” value was -2.02% [at 26 µM] (inactive).

`O=C(O)CCCCC(=O)O`: the “activity change, negative = inhibition” value was -1.35% (inactive).

For the compound `COc1ccc(-c2[nH]nc3c2C(c2ccncc2)C(C#N)=C(N)O3)cc1` (stereo not given), the “activity change, negative = inhibition” value is -5.29% (inactive).

For `CCCn1c(=O)c2[nH]c(-c3ccc(OCC(=O)NCCN)cc3)nc2n(CCC)c1=O`, the “activity change, negative = inhibition” value is -19.8% (inactive).

For the compound `Cc1c(NC(=O)c2cccnc2)c(=O)n(-c2ccccc2)n1C`, the “activity change, negative = inhibition” value was 1.13% [at 26 µM] (inactive).

As for `O=C(Nc1c2c(nn1-c1ccc(F)cc1)CS(=O)C2)C12CC3CC(CC(C3)C1)C2` (stereo not given), the “activity change, negative = inhibition” value was -1.88% (inactive).

In the case of `N#CCCn1c(=O)c(-c2cc(F)cc(F)c2)nc2cnc(Oc3ccccc3)nc21`, the “activity change, negative = inhibition” value was -22.8% (inactive).

In the case of `CC(=O)CCS(=O)(=O)c1ccc(C)c(C)c1`, the “activity change, negative = inhibition” value was -3.12% (inactive).

Regarding `O=C(Nc1ccc(NC(=O)c2cccs2)cn1)c1ccco1`, the “activity change, negative = inhibition” value was 0.348% (inactive).

For `O=C(O)c1cccc(S(=O)(=O)NCCO)c1`, the “activity change, negative = inhibition” value was -3.23% [at 11 µM] (inactive).

With `COC(=O)c1ccccc1NC(=O)c1cncc(Br)c1`, the “activity change, negative = inhibition” value was 19.5% (inactive).

As for `OCCCNCc1ccccn1`, the activity change, negative = inhibition was -9.89% [at 11 µM] (inactive).

Consider `O=C(NCC12CC3CC(C1)CC(CNC(=O)N1CCCC1)(C3)C2)N1CCCC1`, for which the “activity change, negative = inhibition” value is -1.73% (inactive).

For the compound `Cn1cccc1C(=O)N1CCC[C@@]2(CCN(Cc3nccs3)C2)C1`, the “activity change, negative = inhibition” value was -5.4% (inactive).

`COC(=O)[C@@]1(Cc2ccccc2)[C@H]2c3cc(C(=O)N(C)C)n(CCSCCO)c3C[C@H]2CN1C(=O)c1ccccc1`: the “activity change, negative = inhibition” value is -2.28% (inactive).

For the compound `CCOC(=O)c1[nH]cnc1C(=O)NC1CCCCC1`, the “activity change, negative = inhibition” value was -5.53% (inactive).

For the compound `Nc1ccc2c3c(cccc13)C(=O)NC2=O`, the “activity change, negative = inhibition” value is -3.62% (inactive).

`COCCNc1cc(-c2c(C)noc2C)ncn1`: the activity change, negative = inhibition entry is “inactive”.

Turning to `COc1ccc(CN2C(=O)CN=C2Nc2ccc(C)cc2C)cc1`, the “activity change, negative = inhibition” value was -1.44% (inactive).

In the case of `COC(=O)[C@@H]1[C@H]2C[C@H]3c4[nH]c5cc(OC)ccc5c4CCN3C[C@@H]2C[C@@H](OC(=O)c2cc(OC)c(OC)c(OC)c2)[C@@H]1OC`, the “activity change, negative = inhibition” value is -28.3% (inactive).

Turning to `CC1(C)S[C@@H]2[C@@H](NC(=O)[C@@H](N)c3ccccc3)C(=O)N2[C@H]1C(=O)O`, the “activity change, negative = inhibition” value was -8.43% (inactive).

For the compound `O=C(c1ccncc1)N1CCC2(CCN(Cc3cc(C(F)(F)F)cc(C(F)(F)F)c3)CC2)CC1`, the “activity change, negative = inhibition” value is -0.985% (inactive).

As for `O=C(NCCc1ccco1)c1nn(Cc2ccccc2)c(=O)c2ccccc12`, the “activity change, negative = inhibition” value is 1.8% (inactive).

For `Cc1ccc(S(=O)(=O)Nc2ccccc2CNc2c(C)n(C)n(-c3ccccc3)c2=O)cc1`, the “activity change, negative = inhibition” value is -1.54% (inactive).

`COc1ccccc1CNc1ccnc(-c2c(C)noc2C)n1`: the “activity change, negative = inhibition” value is 3.49% (inactive).

Regarding `c1ccc2c(c1)-c1ccccc1C2N1CC2CCC(CC2)C1`, the activity change, negative = inhibition was 2.37% [at 11 µM] (inactive).

On to `CS(=O)(=O)Nc1cccc(-c2cncnc2Nc2ccccc2)c1`, for which the “activity change, negative = inhibition” value was -4.22% (inactive).

With `O=c1c(-c2ccc(F)cc2)nc2cncnc2n1-c1ccccc1`, the “activity change, negative = inhibition” value was -0.766% (inactive).

Regarding `COc1cc(C2C(C#N)=C(N)Oc3n[nH]c(-c4ccccn4)c32)cc(OC)c1OC` (stereo not given), the Potency is 25.1 µM (active).

On to `COc1ccc(-c2nc3cnc(OC)nc3n(Cc3ccc(F)cc3)c2=O)cc1`, for which the “activity change, negative = inhibition” value is -3.6% (inactive).

On to `CC1=C(C(=O)Nc2ccc(Cl)cc2)C(c2ccco2)NC(=O)N1` (stereo not given), for which the “activity change, negative = inhibition” value is -8.22% (inactive).

For the compound `CCOC(=O)N1CCN(C(=O)c2cc3c(ccc4ccccc43)oc2=O)CC1`, the “activity change, negative = inhibition” value was -0.382% (inactive).

With `O=C(Nc1c[nH]c(=O)[nH]c1=O)Oc1ccccc1`, the activity change, negative = inhibition is 1.58% [at 11 µM] (inactive).

In the case of `COc1ccc(-n2c(=O)c(-c3cn(C)c4ccccc34)nc3cnc(OC)nc32)cc1`, the “activity change, negative = inhibition” value is -7% (inactive).

Consider `CN(C)CCCn1c2ccccc2c2cnccc21`, for which the activity change, negative = inhibition was -5.16% [at 11 µM] (inactive).

With `CCNc1ncc2ncc(=O)n(CCc3ccccc3)c2n1`, the “activity change, negative = inhibition” value is -2.48% (inactive).

With `CC[C@H](c1ccccc1)c1cc(C(C)(C)C)cc(C(C)(C)C)c1O`, the activity change, negative = inhibition was 5.54% [at 11 µM] (inactive).

In the case of `Cc1nc2cnc(N3CCNCC3)nc2n(CCc2ccccc2)c1=O`, the “activity change, negative = inhibition” value is -7.4% (inactive).

Consider `CCCOC(=O)Nc1ccccc1C(N)=O`, for which the “activity change, negative = inhibition” value is -3.39% (inactive).
